# Measurements taken from PubChem BioAssay AID591 (National Center for Advancing Translational Sciences (NCATS), 2007).
# The whole screen tested about 59,000 compounds, of which about 60 (0.1%) were called active. The rule behind the calls is not given here. This excerpt belongs to a sample that is enriched for actives.
# Experiment: qHTS Assay for Spectroscopic Profiling in A488 Spectral Region
# Settings: compound autofluorescence; max dye equivalency: Compound Type: qHTS ECL - SigmaAldrich, active compounds read high unless noted; outcome: dye equivalency, Compound Type: qHTS ECL - MLSMR unless noted
# Description: NIH Molecular Libraries Screening Centers Network [MLSCN]
# NIH Chemical Genomics Center [NCGC]
# Occasionally, the artifactual effect may originate from the compounds own spectral or other biophysical properties which generally tend to track its assay concentration. Pre-screening/profiling the library with respect to the compounds spectral properties should help one exclude false positives early on. While the most informative fluorescent profiling data set is obtained by performing a full excitation and emission scan of each well by using a monochromator-based plate reader, such an approach is practical only on a very limited scale as scanning each well requires long time. An alternative approach, applied here, is to perform plate reader scans using selected excitation and emission wavelength pairs to generate a multidimensional relational database that correlates compound concentration and the respective relative fluorescence intensity at a given wavelength set. A standard curve of Alexa 488 (A488) present on each plate as six-point concentration series, was used to compute a normalized fluorescence response, termed dye-equivalent concentration, for each compound at each concentration.
# NCGC Assay Protocol Summary:
# 100 mM Tris buffer, pH 8.0
# The wells in columns 1 through 4 of a Kalypsys polypropylene 1536-well compound plate were filled with standard solutions of fluorophore corresponding to the spectral region of interest. Solutions of A488 were placed in the following wells: Y1, Z1: 3 mM, Y2, Z2: 300 uM, Y3, Z3: 30 uM, Y4, Z4: zero (DMSO), AA1, AB1: 3 uM, AA2, AB2: 900 nM, AA3, AB3: 300 nM, AA4, AB4: zero (DMSO).
# Six uL of buffer were dispensed to 1536-well Greiner black plates. Compounds and dye standards (23 nL) were transferred via Kalypsys PinTool. The plates were incubated for 15 min at room temperature, and then read on ViewLux (Perkin-Elmer) High-throughput CCD imager using 480 nm and 540 nm excitation and emission filter set.
# Keywords: NIH Roadmap, MLSCN, MLI, MLSMR, qHTS, NCGC, A488, A-488, Fluorescent Profiling.
Structure (SMILES),outcome,max dye equivalency
O=C(O)[C@@H]1[C@@H](C(=O)O)[C@]23C[C@@]2(C(=O)O)[C@]2(C(=O)O)CCC3=C3CCCC312,"inactive [dye equivalency, Compound Type: qHTS ECL - NCI]",–
COc1ccc(OC)c2c(N)c(C#N)c(C(F)(F)C(F)(F)F)nc12,inactive,–
c1cnc(NC2C3CC4CC(C3)CC2C4)nc1 (stereo not given),inactive,–
COc1ccc(OC)c(CN2C(=O)CCC2(C)C(=O)NC2CCCCCC2)c1 (stereo not given),inactive,–
CCOC(=O)C1CCN(Cc2coc3ccc(Cl)cc3c2=O)CC1,"inactive [dye equivalency, Compound Type: qHTS ECL - DPISMR]",–
Cc1cc(C)c2c(c1)c(C)cc1nnc(SCC(=O)NCc3ccco3)n12,inactive,–
CCOC(=O)C1(Cc2ccc(O)cc2)NC(c2ccccc2F)C2C(=O)N(C)C(=O)C21 (stereo not given),inactive,–
COc1ccc(CCN2C(=O)c3[nH]nc(-c4ccccc4O)c3C2c2ccc(C)cc2)cc1OC (stereo not given),"inactive [dye equivalency, Compound Type: qHTS ECL - DPISMR]",–
COc1ccc(C2/C(=C(/O)c3ccc(OC(C)C)cc3)C(=O)C(=O)N2CCCN2CCOCC2)cc1 (stereo not given),inactive,–
COc1ccc(C(=O)N2CCC[C@@]3(CCN(C(=O)NC(C)C)C3)C2)cc1,"inactive [dye equivalency, Compound Type: qHTS ECL - Pharmacopeia]",–
CCOC(=O)c1c(N)c(C#N)nn1-c1ccccc1C(=O)OC,"inactive [dye equivalency, Compound Type: qHTS ECL - DPISMR]",–
Cc1cccc(N)c1SC1CCCCC1O (stereo not given),inactive,–
CS(=O)(=O)c1ccc2nc(NC(=O)CN3CCCCCC3)sc2c1,inactive,–
O=C(NC1(C(F)(F)F)N=C2SCCN2C1=O)c1ccco1 (stereo not given),inactive,–
COc1ccc(NC(=O)N2CC3(CCN(C(C)=O)CC3)C2)cc1,"inactive [dye equivalency, Compound Type: qHTS ECL - Pharmacopeia]",–
CC[C@H](c1ccccc1)c1cc(C(C)(C)C)cc(C(C)(C)C)c1O,"inactive [dye equivalency, Compound Type: qHTS ECL - NCI]",–
O=c1c(-c2cc(F)cc(F)c2)nc2cnc(Oc3ccccc3)nc2n1C[C@H]1CCCO1,"inactive [dye equivalency, Compound Type: qHTS ECL - Pharmacopeia]",–
C=CCN(CC=C)C(=O)CN1C(=O)c2ccccc2C1=O,inactive,–
O=C1c2ccncc2C(=O)N1C1CCCCC1,inactive,–
COCCNc1cc(-c2c(C)noc2C)ncn1,"inactive [dye equivalency, Compound Type: qHTS ECL - Pharmacopeia]",–
O=C(CN1CCN(c2ncc(C(F)(F)F)cc2Cl)CC1)Nc1ccc2c(c1)OCO2,inactive,–
CCOC(=O)c1cc2n(c1C)-c1ccccc1C2=O,inactive,–
Cc1ccc2[nH]c(=O)c(-c3nc4c(C)cccn4c3NCc3ccco3)cc2c1,inactive,–
c1csc(CN2CCN(Cc3cccs3)C2c2cccs2)c1,inactive,–

Structure (SMILES),outcome,max dye equivalency
Cc1nc2cnc(Nc3ccccc3)nc2n(Cc2ccc(F)cc2)c1=O,"inactive [dye equivalency, Compound Type: qHTS ECL - Pharmacopeia]",–
Cn1cc(-c2nc3cnc(N4CCNCC4)nc3n(CCc3ccccc3)c2=O)c2ccccc21,"inactive [dye equivalency, Compound Type: qHTS ECL - Pharmacopeia]",–
CC(=O)c1sc2nc(SCC(=O)N3CCCCC3)[nH]c(=O)c2c1C,"inactive [dye equivalency, Compound Type: qHTS ECL - DPISMR]",–
Cn1cccc1C(=O)N1CCC2(CC1)CN(c1cccc(-c3ccccc3)c1)C2,"inactive [dye equivalency, Compound Type: qHTS ECL - Pharmacopeia]",–
CCOc1ccccc1NC(=O)Nc1cc(OC)ccc1OC,"inactive [dye equivalency, Compound Type: qHTS ECL - DPISMR]",–
O=C(c1cccc(F)c1)N1CCC2(CC1)CCN(c1ccccc1)CC2,"inactive [dye equivalency, Compound Type: qHTS ECL - Pharmacopeia]",–
CN1CCc2[nH]nc(-c3n[nH]c4c3CN(C)CC4)c2C1,"inactive [dye equivalency, Compound Type: qHTS ECL - NCI]",–
O=C(NC1CCCCC1)N1CCc2[nH]c3ccccc3c2C1,"inactive [dye equivalency, Compound Type: qHTS ECL - DPISMR]",–
Cc1ccc(NC2=NC(c3ccccc3)n3c(nc(C)cc3=O)N2)cc1 (stereo not given),"inactive [dye equivalency, Compound Type: qHTS ECL - DPISMR]",–
Cc1cc(C(F)(F)F)n2ncc(-c3ccccc3)c2n1,"inactive [dye equivalency, Compound Type: qHTS ECL - DPISMR]",–
CS(=O)(=O)N(CC(=O)NCc1ccco1)c1ccc2c(c1)OCO2,"inactive [dye equivalency, Compound Type: qHTS ECL - DPISMR]",–
O=C(O)c1c(Br)c(Br)c(Br)c(Br)c1C1c2ccc(O)cc2Oc2cc(O)ccc21,–,"15 nM [Compound Type: qHTS ECL - NCI, active compounds read high] (active)"
Cn1c(=O)c(CCc2ccccc2)nc2cnc(Nc3ccccc3)nc21,"inactive [dye equivalency, Compound Type: qHTS ECL - Pharmacopeia]",–
Cc1noc(C)c1C(=O)OCC(=O)/C=C1\N(C)c2ccccc2C1(C)C,inactive,–
Cn1c(=O)[nH]c(=O)c2c1nc(NCCCn1ccnc1)n2Cc1cccc(Br)c1,"inactive [dye equivalency, Compound Type: qHTS ECL - DPISMR]",–
CC(C)C1N=C2c3ccccc3N=C(SCC(=O)c3ccc(O)c(O)c3)N2C1=O (stereo not given),"inactive [dye equivalency, Compound Type: qHTS ECL - DPISMR]",–
CCNC(=O)CN(c1ccc(C)cc1)S(=O)(=O)c1ccc(SC)cc1,inactive,–
CCc1nnc(NC(=O)c2c(O)c3c([nH]c2=O)CCCC3)s1,inactive,–
CCCCCN(C(=O)NC(=O)Nc1ccccc1OC)S(C)(=O)=O,inactive,–
CC[C@@H]1Cc2cc(O)ccc2C2=C1c1ccc(O)cc1C[C@H]2CC,"inactive [dye equivalency, Compound Type: qHTS ECL - SigmaAldrich]",–
CCC(=O)Nc1ccc(C(=O)Nc2ccc3c(c2)C(=O)N(CC2CCCO2)C3=O)cc1 (stereo not given),"inactive [dye equivalency, Compound Type: qHTS ECL - DPISMR]",–
O=C(CSc1nnc(-c2ccncc2)n1C1CCCCC1)Nc1ccccc1,inactive,–
COC(=O)C(C)N(C#N)c1nc(C)nc(C)n1 (stereo not given),"inactive [dye equivalency, Compound Type: qHTS ECL - DPISMR]",–
COCCn1c(=O)c(CCc2ccccc2)nc2cnc(N3CCNCC3)nc21,"inactive [dye equivalency, Compound Type: qHTS ECL - Pharmacopeia]",–

Structure (SMILES),outcome,max dye equivalency
CCCCOc1ccc(NC(=O)CSCC(=O)OCC)cc1,inactive,–
COC(=O)Cc1nc2ccccc2[nH]1,"inactive [dye equivalency, Compound Type: qHTS ECL - DPISMR]",–
CCOc1ccc(-n2c(SC(C)C(=O)OC)nc3c(c2=O)SCC3)cc1 (stereo not given),inactive,–
Cc1ccccc1C(OCC(O)CN1CCCCC1CCO)c1ccccc1 (stereo not given),inactive,–
CC(Sc1sc(=S)sc1SC(C)C(=O)O)C(=O)O (stereo not given),inactive,–
c1ccc(-c2cn3cccnc3n2)cc1,inactive,–
CCc1nc(C)cn1S(=O)(=O)c1cc(OC)c(C)cc1C,inactive,–
CCOC(=O)c1cc2n(c1N)-c1ccccc1C2=O,–,"39 nM [Compound Type: qHTS ECL - DPISMR, active compounds read high] (active)"
CCC(C)(C)NC(=O)C(c1cccn1C)N(Cc1ccc(C)cc1)C(=O)Cn1nnc2ccccc21 (stereo not given),inactive,–
COc1ccc2nc(NC3=NCN(CC4CCCO4)CN3)nc(C)c2c1 (stereo not given),inactive,–
O=C(O)C1CCCN1S(=O)(=O)c1ccc2c(c1)CCC2 (stereo not given),inactive,–
CCC(C)n1[nH]c(=O)cc1N (stereo not given),inactive,–
Cc1cc(C)n2nc(C(=O)Oc3ccc4c(c3)OCO4)nc2n1,inactive,–
Cn1c(=S)c2[nH]c(SCCCc3ccccc3)nc2n(C)c1=O,"inactive [dye equivalency, Compound Type: qHTS ECL - NCI]",–
COc1ccc(-c2nc3cnc(N(C)C)nc3n(Cc3cccs3)c2=O)cc1,"inactive [dye equivalency, Compound Type: qHTS ECL - Pharmacopeia]",–
CN(C)C(=O)c1ccc(-c2cncnc2NC2CCNCC2)cc1,"inactive [dye equivalency, Compound Type: qHTS ECL - Pharmacopeia]",–
COCCn1c(=O)c(-c2cccs2)nc2cnc(N3CCN(C)CC3)nc21,"inactive [dye equivalency, Compound Type: qHTS ECL - Pharmacopeia]",–
CCCc1nc2ccccc2c(C(=O)OCc2nnc(-c3cc(OC)c(OC)c(OC)c3)o2)c1CC,inactive,–
CCOC(=O)c1[nH]c2ccccc2c1N=C(C)N(CC)CC,inactive,–
CN1CCN(C(=O)C2C3C=CC(C3)C2C(=O)O)CC1 (stereo not given),inactive,–
O=C(Nc1nn(Cc2ccccc2F)cc1Br)c1cccs1,"inactive [dye equivalency, Compound Type: qHTS ECL - DPISMR]",–
O=C(O)C1CCCCC1C(=O)Nc1ccc(Cl)cc1 (stereo not given),"inactive [dye equivalency, Compound Type: qHTS ECL - DPISMR]",–
